One compound from ChEMBL document CHEMBL1961873, “Compounds: GSK PKIS; Assays: Nanosyn kinase panel” (2012) can be followed below.

In test [1] the target is Protein kinase C gamma type (Homo sapiens) (UniProt P05129). The conditions noted are these: at 1 µM.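 Further: each value is an averaged percent inhibition of the enzyme.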
Test [2] concerns the target T1, Protein kinase C iota type (Homo sapiens) (UniProt P41743).
T1 sequence (whole entry): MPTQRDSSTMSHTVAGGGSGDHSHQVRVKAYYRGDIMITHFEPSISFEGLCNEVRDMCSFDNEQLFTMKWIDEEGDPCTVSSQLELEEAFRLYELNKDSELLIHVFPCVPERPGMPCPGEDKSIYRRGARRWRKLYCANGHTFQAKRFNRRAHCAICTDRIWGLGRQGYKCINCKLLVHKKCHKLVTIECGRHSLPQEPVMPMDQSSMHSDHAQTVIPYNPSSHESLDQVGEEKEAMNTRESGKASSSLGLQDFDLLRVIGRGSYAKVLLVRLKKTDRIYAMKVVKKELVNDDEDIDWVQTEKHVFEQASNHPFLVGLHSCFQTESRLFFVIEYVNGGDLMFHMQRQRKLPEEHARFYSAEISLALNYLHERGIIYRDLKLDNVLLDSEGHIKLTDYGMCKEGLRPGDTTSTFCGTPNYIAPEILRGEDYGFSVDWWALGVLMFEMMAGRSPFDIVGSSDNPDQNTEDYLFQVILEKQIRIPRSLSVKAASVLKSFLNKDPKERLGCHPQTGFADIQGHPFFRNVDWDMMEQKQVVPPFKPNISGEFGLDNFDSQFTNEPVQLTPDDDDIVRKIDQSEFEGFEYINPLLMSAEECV
Particulars: at 0.1 µM.

The target in test [3] is T1, Protein kinase C iota type (Homo sapiens). The conditions noted are these: at 1 µM.
Test [4] concerns the target Protein kinase C theta type (Homo sapiens) (UniProt Q04759). Particulars: at 0.1 µM.
The target is the same in test [5]. Particulars: at 1 µM.
Test [6] addresses Protein kinase C beta type (Homo sapiens) (UniProt P05771). Particulars: at 0.1 µM.
Test [7] shares this target. The conditions noted are these: at 1 µM.
For test [8], the target named is T2, Serine/threonine-protein kinase D1 (Homo sapiens) (UniProt Q15139).
T2 sequence (whole entry): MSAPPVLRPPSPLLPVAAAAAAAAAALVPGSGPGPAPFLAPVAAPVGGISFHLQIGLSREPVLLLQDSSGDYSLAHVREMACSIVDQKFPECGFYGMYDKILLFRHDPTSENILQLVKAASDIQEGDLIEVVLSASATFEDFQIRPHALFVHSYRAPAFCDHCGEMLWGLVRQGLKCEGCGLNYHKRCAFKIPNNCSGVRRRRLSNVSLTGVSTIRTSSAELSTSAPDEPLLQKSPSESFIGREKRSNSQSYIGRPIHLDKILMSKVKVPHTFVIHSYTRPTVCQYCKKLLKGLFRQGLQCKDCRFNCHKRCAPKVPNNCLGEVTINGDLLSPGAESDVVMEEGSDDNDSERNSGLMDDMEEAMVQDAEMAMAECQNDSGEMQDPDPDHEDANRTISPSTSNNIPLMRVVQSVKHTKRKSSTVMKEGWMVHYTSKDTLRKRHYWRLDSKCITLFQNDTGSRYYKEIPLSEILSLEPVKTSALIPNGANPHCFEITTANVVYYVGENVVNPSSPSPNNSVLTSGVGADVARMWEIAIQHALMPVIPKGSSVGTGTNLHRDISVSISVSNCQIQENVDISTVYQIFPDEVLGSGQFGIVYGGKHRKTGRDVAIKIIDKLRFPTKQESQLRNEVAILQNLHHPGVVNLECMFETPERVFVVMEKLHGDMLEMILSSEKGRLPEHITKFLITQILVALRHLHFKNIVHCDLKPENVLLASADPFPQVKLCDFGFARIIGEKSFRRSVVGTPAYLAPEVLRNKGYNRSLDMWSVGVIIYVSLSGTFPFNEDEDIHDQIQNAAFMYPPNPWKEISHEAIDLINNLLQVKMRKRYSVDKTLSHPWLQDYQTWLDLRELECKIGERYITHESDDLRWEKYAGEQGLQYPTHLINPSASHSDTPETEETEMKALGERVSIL
Particulars: at 0.1 µM.

Test [9] addresses T2, Serine/threonine-protein kinase D1 (Homo sapiens). The conditions noted are these: at 1 µM.
The target of test [10] is T3, Serine/threonine-protein kinase D2 (Homo sapiens) (UniProt Q9BZL6).
T3 sequence (whole entry): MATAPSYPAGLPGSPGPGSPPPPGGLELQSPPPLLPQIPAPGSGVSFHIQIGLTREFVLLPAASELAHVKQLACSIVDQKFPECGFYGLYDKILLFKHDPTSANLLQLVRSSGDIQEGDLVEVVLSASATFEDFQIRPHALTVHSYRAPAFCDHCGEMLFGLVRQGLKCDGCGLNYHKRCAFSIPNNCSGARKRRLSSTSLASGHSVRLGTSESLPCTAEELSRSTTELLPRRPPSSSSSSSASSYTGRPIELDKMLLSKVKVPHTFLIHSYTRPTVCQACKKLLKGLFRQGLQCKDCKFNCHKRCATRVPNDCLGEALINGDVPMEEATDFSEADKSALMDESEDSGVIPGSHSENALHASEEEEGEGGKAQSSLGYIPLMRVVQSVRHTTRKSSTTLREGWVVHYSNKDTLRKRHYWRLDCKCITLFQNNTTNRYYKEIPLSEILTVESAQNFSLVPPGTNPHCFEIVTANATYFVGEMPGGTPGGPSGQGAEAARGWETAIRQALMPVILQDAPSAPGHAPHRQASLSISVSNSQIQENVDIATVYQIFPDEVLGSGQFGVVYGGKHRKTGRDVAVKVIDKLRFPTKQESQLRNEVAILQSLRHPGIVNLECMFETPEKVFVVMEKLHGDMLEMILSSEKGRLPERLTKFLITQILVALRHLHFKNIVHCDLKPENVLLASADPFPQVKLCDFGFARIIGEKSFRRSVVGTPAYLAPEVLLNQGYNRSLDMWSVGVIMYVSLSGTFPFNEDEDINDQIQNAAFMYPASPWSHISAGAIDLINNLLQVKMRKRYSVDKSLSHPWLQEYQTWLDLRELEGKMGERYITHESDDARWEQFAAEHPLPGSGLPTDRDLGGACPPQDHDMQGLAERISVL
The conditions noted are these: at 0.1 µM.

Test [11] concerns the target T3, Serine/threonine-protein kinase D2 (Homo sapiens). The conditions noted are these: at 1 µM.
The target in test [12] is T4, Serine/threonine-protein kinase D3 (Homo sapiens) (UniProt O94806).
T4 sequence (whole entry): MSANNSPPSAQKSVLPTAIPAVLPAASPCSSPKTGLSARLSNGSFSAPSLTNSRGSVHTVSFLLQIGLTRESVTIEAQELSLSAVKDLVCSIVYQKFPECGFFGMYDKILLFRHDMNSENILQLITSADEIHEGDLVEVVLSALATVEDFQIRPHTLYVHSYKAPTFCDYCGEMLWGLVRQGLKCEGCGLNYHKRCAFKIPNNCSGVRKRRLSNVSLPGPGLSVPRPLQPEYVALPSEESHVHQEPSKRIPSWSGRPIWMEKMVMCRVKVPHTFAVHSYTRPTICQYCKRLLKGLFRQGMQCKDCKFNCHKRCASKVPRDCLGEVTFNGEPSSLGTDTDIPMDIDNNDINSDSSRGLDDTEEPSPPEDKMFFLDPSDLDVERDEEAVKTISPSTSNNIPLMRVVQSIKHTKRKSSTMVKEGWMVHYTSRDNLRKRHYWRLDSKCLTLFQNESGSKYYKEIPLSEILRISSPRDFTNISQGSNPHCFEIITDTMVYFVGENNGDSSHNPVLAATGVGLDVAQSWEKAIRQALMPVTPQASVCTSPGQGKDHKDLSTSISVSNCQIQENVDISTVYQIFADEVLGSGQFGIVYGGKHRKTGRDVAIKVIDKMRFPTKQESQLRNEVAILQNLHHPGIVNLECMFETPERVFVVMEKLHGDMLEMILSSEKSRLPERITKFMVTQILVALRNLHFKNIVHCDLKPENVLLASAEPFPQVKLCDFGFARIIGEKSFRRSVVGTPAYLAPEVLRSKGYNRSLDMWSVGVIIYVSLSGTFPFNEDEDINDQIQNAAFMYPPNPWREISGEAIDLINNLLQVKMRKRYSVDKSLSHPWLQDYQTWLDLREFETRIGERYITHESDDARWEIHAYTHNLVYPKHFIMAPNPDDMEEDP
Particulars: at 0.1 µM.

For test [13], the target named is T4, Serine/threonine-protein kinase D3 (Homo sapiens). The conditions noted are these: at 1 µM.
For test [14], the target named is T5, cGMP-dependent protein kinase 1 (Homo sapiens) (UniProt Q13976).
T5 sequence (whole entry): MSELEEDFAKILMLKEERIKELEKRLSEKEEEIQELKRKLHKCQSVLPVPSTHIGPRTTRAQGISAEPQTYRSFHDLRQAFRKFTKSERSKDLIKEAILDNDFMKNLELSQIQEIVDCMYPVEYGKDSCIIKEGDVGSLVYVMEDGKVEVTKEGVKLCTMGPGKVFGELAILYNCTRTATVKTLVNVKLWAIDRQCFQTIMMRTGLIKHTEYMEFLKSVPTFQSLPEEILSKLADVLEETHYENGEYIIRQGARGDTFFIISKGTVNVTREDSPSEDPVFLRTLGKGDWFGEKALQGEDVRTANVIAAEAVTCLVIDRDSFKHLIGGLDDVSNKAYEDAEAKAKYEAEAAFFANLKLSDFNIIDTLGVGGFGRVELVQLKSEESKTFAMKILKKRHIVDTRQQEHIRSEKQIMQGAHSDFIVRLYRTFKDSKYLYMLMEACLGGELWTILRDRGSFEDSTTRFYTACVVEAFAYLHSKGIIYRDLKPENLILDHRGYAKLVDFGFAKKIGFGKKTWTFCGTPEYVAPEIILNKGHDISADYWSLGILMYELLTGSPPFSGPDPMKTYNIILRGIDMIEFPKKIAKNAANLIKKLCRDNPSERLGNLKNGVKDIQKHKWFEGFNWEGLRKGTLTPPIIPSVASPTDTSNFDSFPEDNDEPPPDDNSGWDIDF
The conditions noted are these: at 0.1 µM.

Test [15] addresses T5, cGMP-dependent protein kinase 1 (Homo sapiens). The conditions noted are these: at 1 µM.
The target in test [16] is T6, cGMP-dependent protein kinase 2 (Homo sapiens) (UniProt Q13237).
T6 sequence (whole entry): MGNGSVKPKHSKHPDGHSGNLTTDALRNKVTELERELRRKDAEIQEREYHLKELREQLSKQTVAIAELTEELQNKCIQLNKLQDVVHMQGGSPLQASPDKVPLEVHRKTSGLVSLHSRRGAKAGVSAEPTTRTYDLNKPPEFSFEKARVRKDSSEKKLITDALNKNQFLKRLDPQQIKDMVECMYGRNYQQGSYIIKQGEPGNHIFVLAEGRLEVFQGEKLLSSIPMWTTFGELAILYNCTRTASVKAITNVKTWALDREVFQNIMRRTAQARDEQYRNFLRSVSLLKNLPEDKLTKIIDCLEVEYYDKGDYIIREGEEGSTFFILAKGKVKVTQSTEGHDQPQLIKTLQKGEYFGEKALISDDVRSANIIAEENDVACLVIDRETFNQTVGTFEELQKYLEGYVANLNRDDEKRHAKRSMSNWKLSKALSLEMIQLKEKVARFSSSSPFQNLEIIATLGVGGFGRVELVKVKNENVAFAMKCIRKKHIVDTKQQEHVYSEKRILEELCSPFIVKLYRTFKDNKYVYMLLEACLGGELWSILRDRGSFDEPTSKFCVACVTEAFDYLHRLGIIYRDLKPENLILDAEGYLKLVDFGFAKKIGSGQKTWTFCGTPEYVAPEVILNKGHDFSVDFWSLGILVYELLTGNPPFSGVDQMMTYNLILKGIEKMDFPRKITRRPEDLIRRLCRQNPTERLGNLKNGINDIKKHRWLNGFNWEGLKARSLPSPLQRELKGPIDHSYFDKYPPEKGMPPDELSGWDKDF
The conditions noted are these: at 0.1 µM.

Test [17] addresses T6, cGMP-dependent protein kinase 2 (Homo sapiens). The conditions noted are these: at 1 µM.
Test [18] concerns the target T7, cAMP-dependent protein kinase catalytic subunit PRKX (Homo sapiens) (UniProt P51817).
T7 sequence (whole entry): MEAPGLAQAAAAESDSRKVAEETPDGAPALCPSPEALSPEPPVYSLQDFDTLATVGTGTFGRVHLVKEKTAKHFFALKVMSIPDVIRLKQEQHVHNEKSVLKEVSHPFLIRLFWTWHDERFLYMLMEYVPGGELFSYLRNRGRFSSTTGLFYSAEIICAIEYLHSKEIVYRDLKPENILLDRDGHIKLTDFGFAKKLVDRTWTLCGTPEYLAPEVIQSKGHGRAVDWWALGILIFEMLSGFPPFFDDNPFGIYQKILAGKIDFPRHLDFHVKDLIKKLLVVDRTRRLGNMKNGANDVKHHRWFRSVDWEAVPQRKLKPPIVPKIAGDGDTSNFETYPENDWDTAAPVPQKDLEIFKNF
Particulars: at 0.1 µM.

The target in test [19] is T7, cAMP-dependent protein kinase catalytic subunit PRKX (Homo sapiens). The conditions noted are these: at 1 µM.
In test [20] the target is Rho-associated protein kinase 1 (Homo sapiens) (UniProt Q13464). The conditions noted are these: at 0.1 µM.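 Further: values are mean percent inhibition of ROCK1.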
Rho-associated protein kinase 1 (Homo sapiens), sequence (Q13464 2-1354 limits assumed): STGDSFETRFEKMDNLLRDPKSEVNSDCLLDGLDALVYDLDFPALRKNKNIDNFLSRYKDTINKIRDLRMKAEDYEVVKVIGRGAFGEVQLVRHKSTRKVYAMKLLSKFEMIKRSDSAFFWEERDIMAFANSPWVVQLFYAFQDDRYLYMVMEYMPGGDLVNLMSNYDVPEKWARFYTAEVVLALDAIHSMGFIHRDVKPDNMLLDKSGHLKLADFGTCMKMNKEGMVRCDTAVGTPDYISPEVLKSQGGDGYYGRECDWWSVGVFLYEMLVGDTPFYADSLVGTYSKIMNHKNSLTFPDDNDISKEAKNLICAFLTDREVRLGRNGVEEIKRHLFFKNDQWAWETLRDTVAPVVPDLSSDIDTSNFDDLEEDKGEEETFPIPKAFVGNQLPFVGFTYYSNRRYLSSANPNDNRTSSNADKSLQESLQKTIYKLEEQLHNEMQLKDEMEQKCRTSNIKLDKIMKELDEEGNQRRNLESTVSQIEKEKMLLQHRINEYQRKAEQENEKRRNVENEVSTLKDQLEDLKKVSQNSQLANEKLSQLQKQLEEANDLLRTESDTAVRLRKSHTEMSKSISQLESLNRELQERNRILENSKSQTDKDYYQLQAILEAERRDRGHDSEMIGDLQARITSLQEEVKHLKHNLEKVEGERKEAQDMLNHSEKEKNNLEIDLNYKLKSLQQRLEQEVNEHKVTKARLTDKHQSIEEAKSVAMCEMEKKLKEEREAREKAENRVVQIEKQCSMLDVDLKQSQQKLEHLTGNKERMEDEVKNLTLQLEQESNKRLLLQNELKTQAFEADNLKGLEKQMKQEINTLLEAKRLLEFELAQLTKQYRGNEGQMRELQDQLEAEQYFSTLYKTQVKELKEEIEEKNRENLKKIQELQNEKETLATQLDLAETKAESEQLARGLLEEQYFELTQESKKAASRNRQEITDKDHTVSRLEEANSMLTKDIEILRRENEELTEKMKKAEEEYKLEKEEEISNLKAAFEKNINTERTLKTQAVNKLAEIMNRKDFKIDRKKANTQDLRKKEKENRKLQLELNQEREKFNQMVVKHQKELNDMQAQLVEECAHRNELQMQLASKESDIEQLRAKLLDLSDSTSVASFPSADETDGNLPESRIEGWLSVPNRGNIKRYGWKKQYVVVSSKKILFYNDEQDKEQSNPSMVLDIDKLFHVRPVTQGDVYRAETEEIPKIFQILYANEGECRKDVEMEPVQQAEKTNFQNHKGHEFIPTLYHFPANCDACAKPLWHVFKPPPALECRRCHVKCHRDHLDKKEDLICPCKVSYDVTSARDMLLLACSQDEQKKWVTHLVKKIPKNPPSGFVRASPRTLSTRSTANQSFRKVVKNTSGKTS

Protein kinase C beta type (Homo sapiens), sequence (P05771 2-671 limits assumed): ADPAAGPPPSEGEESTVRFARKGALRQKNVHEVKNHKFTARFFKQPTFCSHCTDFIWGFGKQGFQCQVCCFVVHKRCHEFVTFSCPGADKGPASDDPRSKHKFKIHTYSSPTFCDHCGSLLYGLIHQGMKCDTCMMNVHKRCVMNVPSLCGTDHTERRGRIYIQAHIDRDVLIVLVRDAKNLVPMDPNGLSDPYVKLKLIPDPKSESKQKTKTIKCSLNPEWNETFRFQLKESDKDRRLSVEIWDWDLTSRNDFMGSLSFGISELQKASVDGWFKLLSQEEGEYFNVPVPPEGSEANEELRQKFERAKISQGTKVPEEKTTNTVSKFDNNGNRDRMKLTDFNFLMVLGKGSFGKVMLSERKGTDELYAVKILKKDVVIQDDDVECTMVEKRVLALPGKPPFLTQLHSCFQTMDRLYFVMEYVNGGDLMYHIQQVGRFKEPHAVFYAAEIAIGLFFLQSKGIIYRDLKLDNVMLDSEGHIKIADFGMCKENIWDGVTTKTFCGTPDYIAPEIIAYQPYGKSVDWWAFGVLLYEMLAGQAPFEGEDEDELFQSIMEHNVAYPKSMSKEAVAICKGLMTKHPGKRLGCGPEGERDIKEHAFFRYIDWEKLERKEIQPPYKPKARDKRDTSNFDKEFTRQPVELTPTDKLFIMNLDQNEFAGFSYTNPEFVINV
Protein kinase C theta type (Homo sapiens), sequence (Q04759 whole entry, looked up): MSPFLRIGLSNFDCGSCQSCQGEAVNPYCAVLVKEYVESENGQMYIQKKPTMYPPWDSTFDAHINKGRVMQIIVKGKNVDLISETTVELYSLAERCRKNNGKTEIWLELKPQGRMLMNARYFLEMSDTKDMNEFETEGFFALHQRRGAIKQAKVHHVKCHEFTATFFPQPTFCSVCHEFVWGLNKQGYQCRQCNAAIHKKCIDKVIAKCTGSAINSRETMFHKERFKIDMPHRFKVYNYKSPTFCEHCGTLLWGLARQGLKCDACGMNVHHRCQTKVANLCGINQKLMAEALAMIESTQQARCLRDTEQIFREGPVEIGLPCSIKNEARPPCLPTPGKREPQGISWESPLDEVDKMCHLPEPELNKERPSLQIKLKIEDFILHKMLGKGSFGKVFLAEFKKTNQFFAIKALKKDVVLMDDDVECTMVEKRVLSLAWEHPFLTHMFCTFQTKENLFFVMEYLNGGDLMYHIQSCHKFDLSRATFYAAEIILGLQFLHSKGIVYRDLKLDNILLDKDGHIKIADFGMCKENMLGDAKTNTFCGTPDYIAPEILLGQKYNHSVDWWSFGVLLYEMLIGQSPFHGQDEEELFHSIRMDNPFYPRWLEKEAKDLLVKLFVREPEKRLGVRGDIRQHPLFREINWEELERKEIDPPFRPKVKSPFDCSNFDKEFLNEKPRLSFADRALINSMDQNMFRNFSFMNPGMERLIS

As for `N#Cc1c(NC(=O)CN2CCOCC2)sc2c1CCCC2`, the inhibition in test [1] came to 4.29%; in test [2], 1.29%; in test [3], 0.6%; in [4], 3.07%; in [5], 3.7%; in test [6], 1.49%. For the same compound, the inhibition was found to be 2.84% in [7]; 3.69% in test [8]; 6.16% in test [9]; 3.86% in [10]; 6.36% in test [11]; 4.08% in [12]. The inhibition is 6.46% in test [13]; 3.2% in test [14]; 4.74% in [15]; 2.59% in test [16]; 2.65% in [17]; 2.18% in [18]. In addition, the inhibition turned out to be 3.49% in test [19] and 0.84% in test [20].

A word on the inhibition: it is how much of the control response was suppressed.
